Measured values: PubChem BioAssay (NCATS)
Values without a mark were called inactive. Results filed as inconclusive are left out. Where a call stands in place of a potency, no number is given. The source made the active and inactive calls. Unless noted, calls come from the whole dose curve; as a rule, active = well fitted curve in the direction sought with a large enough effect; inconclusive = small, poorly fitted or top-dose-only effect, or another doubt; inactive = no such curve, though single readings can be large; an effect the other way counts as inactive or inconclusive.

Key:
[1] = Cellular Toxicity (caspase-3) HepG2 (AID 654);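 note: cells exposed to compound for 16 hours before reading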
Outline: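 Cells plated 5 hr at 37 °C, compound added, incubated 16 hr at 37 °C. Caspase-Glo 3/7 reagent followed, 20 min at room temperature, then luminescence read. Activation scored as signal increase; AC50 from Hill fit.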

[2] = Cellular Toxicity (caspase-3) Jurkat (AID 655); conditions: Jurkat caspase-3 activation, luminescence, DMSO = 0%, tamoxifen = 100%; at 92.2 µM (top of the series);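 note: cells exposed to compound for 16 h at 37 °C before reading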
Outline: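 Jurkat cells (5000/well) in complete medium exposed 16 h at 37 C; caspase-3/7 activity read by Caspase-Glo luminescence after 20 min at room temperature. Normalized to DMSO and 100 uM tamoxifen; AC50 from Hill fits.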

[3] = Cellular Toxicity (caspase-3) HUV-EC-C (AID 656)
Outline: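 HUV-EC-C cells (1000/well) in complete medium, compound-treated 16 h at 37 °C; caspase-3/7 activity read by Caspase-Glo 3/7 luminescence. Normalized to DMSO (basal) and 100 uM tamoxifen (100%); AC50 from Hill-equation concentration-response fits.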

[4] = Cellular Toxicity (caspase-3) SHSY5Y (AID 657)
Outline: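 SH-SY5Y human neuroblastoma cells, 1500/well, exposed to compound for 16 hours at 37 °C in complete medium. Caspase-3/7 activity read by Caspase-Glo luminescence after 1 hr at room temperature, normalized to DMSO and 10 uM staurosporine; AC50 from Hill fit.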

[5] = Cellular Toxicity (caspase-3) BJ (AID 658)
Outline: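 Luminescent aminoluciferin-substrate cleavage reports caspase 3/7 activity in normal human BJ fibroblasts after 16 hr compound exposure at 37 °C. Normalized to DMSO (basal) and 10 uM staurosporine (100%); AC50 from Hill fit of concentration-response.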

[6] = Cellular Toxicity (caspase-3) MRC-5 (AID 659)
Outline: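 Luminescence from caspase-cleaved aminoluciferin substrate (Caspase-Glo 3/7, 1 hr RT) reports caspase 3/7 activity in MRC-5 lung fibroblasts after 16 hr compound exposure. Normalized to DMSO basal and 10 uM staurosporine as 100%; AC50 from Hill fits.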

[7] = Cellular Toxicity (caspase-3) Mesangial (AID 660);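 note: cells exposed to compound for 16 h before the caspase read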
Outline: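 Mesangial cells, 1000/well, 5 h settle at 37 °C; compound 16 h, 37 °C; Caspase-Glo 3/7 reagent 20 min RT; luminescence. Norm.: DMSO = 0%, tamoxifen 100 uM = 100%. AC50, Hill fit.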

[8] = Cellular Toxicity (caspase-3) SK-N-SH (AID 661)
Outline: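 Human neuroblastoma SK-N-SH, 1500 cells/well, 5 hr pre-incubation, then compound 16 hr, 37 °C. Caspase-Glo 3/7 reagent, 1 hr RT, luminescence. Norm. to DMSO/10 uM staurosporine; Hill-fit AC50.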

[9] = Cellular Toxicity (caspase-3) H-4-II-E (AID 663);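 note: cells exposed to compound for 16 hr before readout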
Outline: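 Luminescence from caspase-cleaved aminoluciferin substrate, read 20 min after reagent addition, reports caspase 3/7 activation in rat H-4-II-E cells after 16 hr compound exposure. Normalized to DMSO (basal) and 100 uM tamoxifen (100%); AC50 from Hill fits.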

[10] = Cellular Toxicity (caspase-3) N2a (AID 665); conditions: N2a cells, luminescence, normalized: DMSO 0%, 10 µM staurosporine 100%; at 92.2 µM (top of the series);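 note: compound exposure lasted 16 h at 37 °C before readout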
Outline: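 N2a cells, 1500/well, 5 h settle at 37 °C; cpd 16 h, 37 °C; Caspase-Glo 3/7, 1 h RT; luminescence. Norm: DMSO = 0, 10 uM staurosporine = 100%. AC50, Hill fit.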

[11] = Cellular Toxicity (caspase-3) NIH 3T3 (AID 666)
Outline: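 Luminescence from aminoluciferin released by caspase-3/7 cleavage of a peptide substrate served as read-out. Mouse fibroblast NIH 3T3 cells were exposed to compounds over a concentration range for 16 hours, and AC50 values came from standard Hill modelling.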

[12] = Cellular Toxicity (caspase-3) Renal Proximal Tubule (AID 667); conditions: renal proximal tubule cells; at 91.7 µM (top of the series), primary cells freshly taken from rat, solvent-only wells 0%, staurosporine 100% unless noted;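 note: cells exposed to compound for 16 hours at 37 °C before detection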
Outline: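 Freshly isolated primary rat kidney proximal tubule cells, 1000/well, treated 16 hr at 37 °C, then Caspase-Glo 3/7 luminescence after 1 hr. Normalized to DMSO and 10 uM staurosporine; AC50 from Hill fit.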

[13] = Cell Viability - LYMP2-001 (AID 921);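 note: potency is the fitted concentration of half-maximal effect; cells exposed to compound for 24 h at 37 °C; nearly all actives have a fitted effect of over 70% in size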
Outline: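 Human lymphoblastoid LYMP2-001 cells, 2500 per well, in complete medium, treated 24 h at 37 C. Viability from cellular ATP by CellTiter-Glo luminescence; AC50 from Hill-equation fits of qHTS concentration-response.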

[14] = MultiTox-Fluor Cytotoxicity Assay - LYMP1-001 - Dead Cells (AID 946); note: potency is the fitted concentration of half-maximal effect
Outline: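 Cytotoxicity as increased dead-cell protease fluorescence (bis-AAF-R110, 485/520 nm), read 60 min after MultiTox-Fluor reagent. Human lymphoblastoid line exposed 16 h; Hill-fitted AC50, with DMSO as 0% and 15 uM tetraoctylammonium bromide as 100%.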

[15] = Cell Viability - LYMP1-002 - Assay at 16 hr (AID 948); note: potency is the fitted concentration of half-maximal effect
Outline: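 LYMP1-002 human lymphoblastoid cells, 2500/well, were treated with compounds for 16 hr at 37 C in complete medium. Viability was read as intracellular ATP by CellTiter-Glo luminescence, and AC50 was derived from a Hill fit to concentration-response data.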

[16] = MultiTox-Fluor Cytotoxicity Assay - LYMP1-002 - Dead Cells (AID 960); note: potency is the fitted concentration of half-maximal effect; nearly all actives have a fitted effect of over 60% in size
Outline: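 LYMP1-002 cells 2500/well; 5 hr 37 C pre-incubation; compound 16 hr 37 C; MultiTox-Fluor reagent 60 min RT; dead-cell fluor Ex/Em 485/520. Norm. to DMSO (0%) vs 15 uM tetraoctylammonium bromide (100%); Hill AC50.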

[17] = MultiTox-Fluor Cytotoxicity Assay - LYMP1-003 - Dead Cells (AID 961); note: potency is the fitted concentration of half-maximal effect; nearly all actives have a fitted effect of over 70% in size
Outline: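 Dead-cell protease release, detected as bis-AAF-R110 fluorescence at 485/520 nm, was measured in LYMP1-003 cells after 16 h compound treatment at 37 C. AC50 values came from Hill-modeled qHTS curves normalized to DMSO (0%) and 15 uM tetraoctylammonium bromide (100%).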

[18] = qHTS assay for small molecule disruptors of the mitochondrial membrane potential - 1 hr assay (AID 651754; calls by dose curve; note: nearly all actives have a fitted effect of over 35% in size)
Outline: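 HepG2, 2,000 cells/well, overnight attachment; cpd or DMSO 1 hr, 37C/5% CO2; Mito-MPS dye 30 min, 37C; fluorescence monomer (490/535) and aggregate (540/590).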

[19] = qHTS assay for small molecule disruptors of the mitochondrial membrane potential - 5 hr assay (AID 651755; calls by dose curve; note: nearly all actives have a fitted effect of over 40% in size)
Outline: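 HepG2 cells, attached overnight at 37C, were exposed to compound or DMSO for 5 hr at 37C, 5% CO2. Mito-MPS dye was then added for 30 min, and fluorescence read at 490/535 nm (monomers) and 540/590 nm (aggregates).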

[20] = qHTS assay for small molecule antagonists of the retinoid-related orphan receptor gamma (ROR-gamma) signaling pathway - cell viability counter screen (AID 720652; active = well fitted curve in the direction sought with a large enough effect in the repeat runs; an effect the other way counts as inactive or inconclusive;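 note: potency is the fitted concentration of half-maximal effect; compound exposure lasted 16 hr before ATP read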)
Outline: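 Luminescence from CellTiter-Glo after 30 min at room temperature reported cellular ATP as the cytotoxicity measure. Cells were the CHO reporter line with doxycycline-induced ROR-gamma expression, exposed to compound for 16 hr at 37 C.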

**Q.** Which outcome [1] does the source give for O=C1C(Cl)=C(Cl)C(=O)C(Cl)=C1Cl here?
**A.** The outcome was “inactive”.

**Q.** And the caspase-3 activation [2]?
**A.** The caspase-3 activation was -9.68%.

**Q.** And the outcome [3]?
**A.** The outcome was “inactive”.

**Q.** What about the outcome [4] of the same compound?
**A.** The outcome was “inactive”.

**Q.** And the outcome [5]?
**A.** The outcome was “inactive”.

**Q.** And the outcome [6]?
**A.** Its outcome is “inactive”.

**Q.** And the outcome [7]?
**A.** The outcome was “inactive”.

**Q.** What about the outcome [8] of the same compound?
**A.** Its outcome is “inactive”.

**Q.** And the outcome [9]?
**A.** Its outcome is “inactive”.

**Q.** And the caspase-3 activation [10]?
**A.** Its caspase-3 activation is -13.5%.

**Q.** And the outcome [11]?
**A.** The outcome was “inactive”.

**Q.** What about the caspase-3 activation [12] of the same compound?
**A.** Its caspase-3 activation is -16.1%.

**Q.** And the Potency [13]?
**A.** The Potency was 12.6 µM (active).

**Q.** What about the Potency [14] of the same compound?
**A.** Its Potency is 12.6 µM (active).

**Q.** And the Potency [15]?
**A.** The Potency was 31.6 µM (active).

**Q.** And the Potency [16]?
**A.** Its Potency is 15.8 µM (active).

**Q.** And the Potency [17]?
**A.** The Potency was 25.1 µM (active).

**Q.** What about the Potency [18] of the same compound?
**A.** The Potency was “inactive”.

**Q.** What about the Potency [19] of the same compound?
**A.** The Potency was “inactive”.

**Q.** And the Potency [20]?
**A.** The Potency was 23.7 µM (active).
